Compound activity (PubChem)
Only some compounds are listed: those with a hit (about 2.4% of all), similar ones and a draw of the others.
TGFb inhibitor – TGF-b pathway inhibition; HepG2 CAGA-GFP TGF-b/SMAD3 reporter, GFP fluorescence, 18 h; TGF-beta stimulated, 500 pg/mL final; Potency, µM (series often up to 46.1 µM), for inactives: at the top dose activity, negative = inhibition, most hits filed as inhibitors; actives 1.2% (n = 410,000); also: % is scaled to controls: 0 for no effect and ±100 for the full control effect; nearly all actives have a fitted effect of over 65% in size
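Using HEPG2 CAGA-GFP reporter cells at 1000 cells/well, we pinned test compounds, stimulated with recombinant TGF-beta (500 pg/mL final) and measured total well GFP after 18 h.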
Apoferritin bind – binds horse apoferritin like a general anesthetic | P02791 | apoferritin/1-aminoanthracene competitive binding, fluorescence | Potency, µM (doses to about 77.5 µM), for the others: top-dose activity change, negative = displacement, hits mostly inhibitors | actives 0.074% (n = 350,000); also: % is scaled to controls: 0 for no effect and ±100 for the full control effect; nearly all actives have a fitted effect of over 20% in size
Target sequence (P02791 2-175 limits assumed): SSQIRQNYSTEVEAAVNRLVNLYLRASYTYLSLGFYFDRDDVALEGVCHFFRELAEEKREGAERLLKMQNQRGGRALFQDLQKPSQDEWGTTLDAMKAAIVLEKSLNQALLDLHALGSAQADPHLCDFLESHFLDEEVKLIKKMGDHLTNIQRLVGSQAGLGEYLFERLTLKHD
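Horse-spleen apoferritin (10 uM) in 50% saturated 1-aminoanthracene in PBS was incubated 10 min at room temperature with compound. Fluorescence (ex 380, em 535 nm) was normalized to free and bound 1-AMA, with concentration-response fitted by a four-parameter Hill equation.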
HepG2 viability – HepG2 cytotoxicity, counter-screen for TGF-b inhibitors | HepG2 CAGA-GFP viability, ATP luminescence, 18 h | Potency, µM (series often up to 46.1 µM), for inactives: top-dose activity change, negative = cytotoxicity, hits mostly cytotoxic | actives 0.76% (n = 410,000) | AID 588856
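HepG2 CAGA-GFP cells (1000/well, DMEM with 1% FBS) received compound, then TGF-beta at 500 pg/mL final, and were incubated 18 hours at 37 degrees C. Viability was read by CellTiter-Glo luminescence. Media-only wells were set as complete cell-killing and DMSO as no toxicity.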
S2 tox – reduces viability in counter-screen for ATXN expression inhibitors; S2 cells (HEK-293 line with an ATXN2-luciferase reporter) viability, CellTiter-Fluor protease fluorescence, 24 h; Potency, µM (doses to about 56.7 µM), actives largely listed as cytotoxic; actives 0.49% (n = 400,000); also: nearly all actives have a fitted effect of over 40% in size
ATXN2 expr inh – reduces ATXN2 reporter expression in HEK-293 cells | HEK-293 ATXN2-luciferase reporter, luminescence, 24 h | Potency, µM (series often up to 57 µM), without a hit: top-dose activity change, negative = inhibition, usual class: inhibitors | actives 0.72% (n = 360,000) | AID 1745845; also: % is scaled to controls: 0 for no effect and ±100 for the full control effect; nearly all actives have a fitted effect of over 55% in size
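ATXN2-luciferase reporter cells (luciferase flanked by upstream and downstream ATXN2 gene portions) were treated 24 h at 37 °C with compounds at up to 57 uM. SteadyGlo luminescence gave expression; GF-AFC fluorescence gave viability.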
The depositor's hits bear a star; i = inactive; ? = inconclusive; nt = not tested or not shown. Calls follow the shape of the dose curve; as a rule, active = well fitted curve in the direction sought with a large enough effect; inconclusive = small, poorly fitted or top-dose-only effect, or another doubt; inactive = no such curve, though single readings can be large; an effect the other way counts as inactive or inconclusive. Potency is read from the fitted curve at half-maximal effect.

SMILES | TGFb inhibitor | Apoferritin bind | HepG2 viability | S2 tox | ATXN2 expr inh
O=C(NNC(=O)c1cccnc1SCc1cccc([N+](=O)[O-])c1)c1ccc(F)cc1 | -4% | ? | 9% | ? | ?
COc1ccc(CCC(C)NCc2ccc(Cl)c(Cl)c2)cc1 (stereo not given) | 13µM* | -12% | 8.9µM* | i | -25%
COC(=O)c1ccc2nc(NC(=O)C(C)(C)C)sc2c1 | 0% | -16% | -15% | i | ?
COc1cccc(-c2cn3nc4c(nc3n2)CCCC4)c1 | -7% | 58% | -71% | i | ?
CC(C)(CNC(=S)NCCc1ccccc1)CNC(=S)NCCc1ccccc1 | 16µM* | -5% | -39% | ? | ?
COc1cc(N(C)C)ccc1C=c1c2ccccc2n2c1cc(-c1ccccc1)[n+]2C | 3.5µM* | nt | -61% | 12µM* | 12µM*
CC(C)(C)OC(=O)N1CCC(c2c(C(=O)N3CCN(C4CCCCC4)CC3)cnn2-c2ccccc2)CC1 | 4% | -8% | 1% | i | nt
CCOc1ccccc1C(=O)NCC(=O)OCC(=O)c1c(N)n(C)c(=O)n(C)c1=O | 14% | nt | -9% | i | nt
CC(C)N1CCN(C(=O)c2cnn(-c3nccc(-c4ccc5c(c4)OCO5)n3)c2-c2ccco2)CC1 | nt | nt | nt | i | nt
Cc1ccc(CNC(=O)c2cnn3c(C)c(Cc4c(F)cccc4Cl)c(C)nc23)cc1 | 10% | -18% | -11% | ? | -26%
O=C(CCC(=O)Nc1ccc(Br)cc1)N/N=C/c1ccccc1F | -25% | -20% | 1.8µM* | i | 6%
CCOC(=O)C1CCCN(C(=O)c2cccc(S(=O)(=O)N(Cc3ccccc3)c3ccccc3OC)c2)C1 (stereo not given) | -6% | nt | 17% | i | -7%
S=C(Nc1ccc(Cl)cc1)NC1CCCCC1 | ? | 3% | -45% | i | 18%
O=C(Nc1cccc(-c2cn3cccnc3n2)c1)c1cc(Br)ccc1Cl | 23% | 107% | -16% | i | -16%
Nc1c(Cl)ncnc1N/N=C/c1ccccn1 | 4µM* | -8% | -49% | 13µM* | ?
CCN1CCN(Cc2c(O)ccc3oc(C)c(C(=O)Nc4cccc(C(F)(F)F)c4)c23)CC1 | ? | -21% | 13µM* | ? | ?
COc1ccc(F)c(F)c1C(=O)c1cnc(NC2CCN(S(C)(=O)=O)CC2)nc1N | nt | nt | nt | nt | 2.7µM*
CCCCOc1ccc(Br)cc1CSC(=N)N | 20µM* | -6% | -101% | ? | ?
CN(C)c1ccc(C=c2c3ccccc3n3c2cc(-c2ccccc2)[n+]3C)cc1 | ? | nt | 7.9µM* | 6µM* | ?
COc1ccc(-c2nc(SCC(=O)NC3CCCC3)c(-c3ccc(F)cc3)[nH]2)cc1 | 11µM* | 3% | -35% | nt | nt
Cc1c(C(=O)Nc2ccc3c(c2)OCCO3)sc2nc(-c3ccccc3)cn12 | -29% | -9% | -32% | nt | 32µM*
Cc1nc(-c2ccc(C)c(N3CCN(C(=O)Nc4ccc(Br)cc4)CC3)c2)no1 | -26% | -1% | -13% | i | -13%
Cc1nc2c(C(=O)NC(C)c3ccccc3)cnn2c(C)c1Cc1ccccc1 (stereo not given) | -10% | -6% | 13µM* | nt | nt
CCCCCCNC(=O)OC12CN(C(=O)OC(C)C)N(C(=O)OC(C)C)CC1(O)CN(S(=O)(=O)c1ccc(C)cc1)C2 (stereo not given) | ? | nt | -32% | nt | ?
COC(=O)CCn1nnc(-c2cccs2)n1 | 12% | 7% | 5% | i | 2%
SMILES | TGFb inhibitor | Apoferritin bind | HepG2 viability | S2 tox | ATXN2 expr inh
CCOc1ccc(CNC(=O)c2ccc3c(c2)sc2nc(-c4ccc(OC)cc4)cn23)cc1 | -11% | -9% | 2% | nt | nt
CCCCS(=O)(=O)c1oc(-c2ccc(F)cc2)nc1S(=O)(=O)c1ccc(C)cc1 | 4.5µM* | ? | 3.5µM* | nt | nt
CNC(=O)OCc1nc(SSC(C)(C)C)n(C)c1COC(=O)NC | 11µM* | nt | -77% | nt | ?
CCCS(=O)(=O)NCc1c(C)ncc2c1CCN(C(=O)c1cccc(Cl)c1F)C2 | nt | nt | nt | i | nt
Cc1onc(-c2c(Cl)cccc2Cl)c1C(=O)N/N=C(\N)COc1ccc(Cl)cc1 | 6.3µM* | -18% | -64% | ? | ?
O=C(NCc1ccccc1)c1nc[nH]c1C(=O)N1CCN(c2ccccc2)CC1 | -7% | nt | -3% | i | 13%
O=[N+]([O-])c1ccc(Nc2ccccc2O)c2nonc12 | 4% | 18µM* | -6% | ? | nt
COC(=O)C1=C(C)N(Cc2ccccc2)C(=S)N[C@H]1c1ccc(Br)cc1 | 13µM* | -21% | -1% | ? | ?
Cc1cnc(Nc2ccc(F)cc2Cl)nc1-c1c[nH]c(C(=O)N[C@H](CO)c2cccc(Cl)c2)c1 | nt | nt | nt | nt | 24µM*
COC(=O)c1c(N)sc(C(=O)NCCc2ccccc2)c1C | 0% | -10% | -35% | i | 3.5µM*
COc1cc2c(cc1OC)C(c1ccc(-c3cc(Cl)ccc3Cl)o1)=NCC2 | 0% | -8% | -32% | ? | ?
Cc1ccc(NC(=O)c2cnn3c2NC(=C2CC2)C=C3C(F)F)cc1 | 18% | nt | 10% | nt | nt
COc1ccc(OCCn2c(=N)n(CCO)c3ccccc32)cc1 | -10% | -7% | -25% | i | -17%
CCN(CC)c1ccccc1/C=C/[n+]1ccc(CCCCI)c2ccccc21 | ? | nt | -28% | nt | nt
C[C@@H](O)[C@H]1C(=O)N2C(C(=O)OCOC(=O)C(C)(C)C)=C(SC3CN(C4=NCCS4)C3)[C@H](C)[C@H]12 | nt | nt | nt | nt | -4%
CCOc1ccccc1C(=O)N(Cc1cccs1)c1ccc(Cl)cc1 | 18µM* | -1% | -97% | ? | 0%
Cc1cc(C)c2ccc(/C=N/O)nc2c1O | 18µM* | 6% | -101% | i | nt
O=C(Nc1ccc2cn[nH]c2c1)c1c(Cl)cccc1Cl | 10% | -1% | 8% | i | 2%
OC(CN1CCCC1)c1ccccc1 (stereo not given) | -5% | nt | -1% | nt | nt
CC(=O)Nc1ccccc1C | -3% | nt | -4% | i | 5%
CC1(C)CNc2cc(NC(=O)c3cccnc3NCc3ccncc3)ccc21 | nt | nt | nt | nt | 1%
NS(=O)(=O)c1ccc(CNC(=O)CNC(=O)c2ccc(F)cc2)cc1 | 19% | 4% | -3% | i | nt
